Calls of active or inactive are those of the source.

Experimental findings from PubChem BioAssay are described below.

For assay [1], the system named is Human papillomavirus type 1a protein E7 (residues 44-93). Put plainly: small molecules binding HPV E7 44-93 – biochemical, small-molecule microarray, residues 44-93, 635 nm fluorescence, primary screen (AID 1108).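 Note: E7 fragment applied at 1 µg/mL in TBST for 1 h at 4 C; score combines spot fluorescence with its signal to noise ratio.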 The conditions noted are these: fluorescence 635 nm, higher = more signal.
A short description of assay [2]: hepatitis C replication reporter changes, two-sided – Huh7 cells, luciferase reporter, HCV replication inhibitor project, primary screen (AID 1109).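 Note: huh7 hepatoma cells harbouring a luciferase neomycin HCV replicon reporter; luciferase luminescence as measure of HCV replicon replication; test concentration not given here.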 As to conditions: Huh7 HCV replicon luciferase reporter, 48 h; higher = more signal.
The target in assay [3] is Left-right determination factor 2 (Homo sapiens) (UniProt O00292). Put plainly: small molecules binding LEFTY2 protein – biochemical, small-molecule microarray, 635 nm fluorescence scan, primary screen (AID 1110). The conditions noted are these: higher = more signal.
Assay [4] has as its target Calmodulin-1 (Homo sapiens) (UniProt P0DP23). Nature of the assay: small molecules binding calmodulin-1 with EGTA – biochemical, small-molecule microarray, Cy5-labelled CALM1, profiling panel (AID 1111).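 Note: labelled calmodulin applied in Tris saline Tween buffer holding calcium plus EGTA and DTT.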 As to conditions: Cy5-CALM1 binding fluorescence, higher = more signal.
For assay [5] the target is unchanged. Nature of the assay: small molecules binding Ca-loaded calmodulin-1 – biochemical, small-molecule microarray, Cy5-labelled CALM1, plus calcium, artefact control for SMM control-protein annotation, profiling panel (AID 1112).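 Note: score merges spot fluorescence with signal to noise from triplicate slides.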 As to conditions: Cy5-CALM1 binding fluorescence, higher = more signal.
Assay [6] is described as follows: probe aWnt5a binding to arrayed compounds – biochemical, biotinylated probe, 635/667 nm fluorescence, primary screen (AID 1113).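 Note: score merges 667 nm fluorescence intensity with signal-to-noise per printed feature.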 The conditions noted are these: small-molecule microarray, higher = more signal.
Assay [7] is described as follows: probe aShh binding to arrayed compounds – biochemical, biotinylated probe, 635/667 nm fluorescence, primary screen (AID 1114).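 Note: probe is biotin-labelled aShh protein from a stem cell growth factor screen; measures binding of labelled protein to compounds printed on the slide; score merges feature fluorescence at 667 nm with signal-to-noise.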 As to conditions: small-molecule microarray, higher = more signal.
A short description of assay [8]: probe aNog binding to arrayed compounds – biochemical, biotinylated probe, 635/667 nm fluorescence, primary screen (AID 1115).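 Note: probe is biotinylated aNog protein used at 0.15 µg/mL for 1 h at 4 C; z-score combines 667 nm fluorescence of each spot with its signal to noise.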 As to conditions: small-molecule microarray, higher = more signal.
The target in assay [9] is Torsin-1A-interacting protein 1 (Homo sapiens) (UniProt Q5JTV8). Nature of the assay: compound microarray binding of lysate hLAP1 – cell lysate, small-molecule microarray, COS7 lysate, 635/667 nm fluorescence, primary screen (AID 1116). As to conditions: 635 nm fluorescence, higher = more signal.
For assay [10], the target named is Alpha-bungarotoxin (Bungarus multicinctus) (UniProt P60615). Nature of the assay: compounds binding labelled alpha-BTX control protein – biochemical, small-molecule microarray, Alexa647 label, 635/667 nm fluorescence, artefact control for SMM control protein annotation, profiling panel (AID 1117). As to conditions: alpha-BTX-A647 binding fluorescence, higher = more signal.

A further assay addresses Albumin (Bos taurus) (UniProt P02769). Put plainly: compounds binding labelled BSA control protein – biochemical, small-molecule microarray, Alexa647 label, 635/667 nm fluorescence, artefact control for SMM control protein annotation, profiling panel (AID 1118).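 Note: score merges 667 nm emission intensity and signal-to-noise per printed compound spot.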 The conditions noted are these: BSA-A647 binding, fluorescence 635 nm, higher = more signal.
Assay [11] can be described thus: probe aXIP binding to arrayed compounds – biochemical, NeuroSMM set, 635/667 nm fluorescence, primary screen (AID 1119).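 Note: probe is the protein aXip251-270 applied at 1 µg/mL to compound-printed slides; binding of probe to printed compounds measured as 667 nm fluorescence plus signal to noise.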 As to conditions: small-molecule microarray, higher = more signal, called active from +8 up or from −8 down.
Assay [12] is described as follows: probe aNOTCH3 binding on compound microarray – biochemical, small-molecule microarray, 635/667 nm fluorescence, primary screen (AID 1120).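 Note: probe is a biotin-tagged antibody raised against NOTCH3 rather than NOTCH3 protein; score merges spot fluorescence near 667 nm with spot signal to noise.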 The conditions noted are these: higher = more signal.
Assay [13] in a line: probe aNOTCH2 binding on compound microarray – biochemical, small-molecule microarray, 635/667 nm fluorescence, primary screen (AID 1121).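 Note: score merges feature fluorescence read at 667 nm with its signal to noise.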 The conditions noted are these: higher = more signal.
Assay [14] has as its target Carbonic anhydrase 2 (Homo sapiens) (UniProt P00918). Put plainly: compounds binding carbonic anhydrase 2 – biochemical, small-molecule microarray, Alexa647-labelled CAII, profiling panel (AID 1122). As to conditions: CAII-A647 binding fluorescence, higher = more signal.
Assay [15] in a line: COS7 lysate on small-molecule microarray, probe aHis, 635 nm (AID 1123).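 Note: z-score combines 667nm fluorescence intensity with signal-to-noise per printed compound spot.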 As to conditions: COS7 cell lysate, fluorescence, higher = more signal.
The nature of assay [16]: probe aLAP1 signal on lysate-treated microarray – cell lysate, small-molecule microarray, COS7 lysate, primary screen (AID 1124).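 Note: lysate comes from COS7 cells expressing LAP1 and is applied at 0.3 µg/mL; score merges spot fluorescence near 667 nm with signal-to-noise over triplicate slides.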 The conditions noted are these: probe aLAP1, fluorescence, higher = more signal.
The next assay concerns Sam68 (KHDRBS1). Nature of the assay: compounds binding KHDRBS1 protein – biochemical, small-molecule microarray, 635 nm fluorescence, primary screen (AID 1125).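 Note: score merges 667 nm channel intensity with signal to noise over triplicate slides.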 The conditions noted are these: higher = more signal.
Assay [17] relates to Chordin-like protein 2 (CHRDL2). Nature of the assay: compounds binding chordin-like 2 – biochemical, small-molecule microarray, 635 nm fluorescence, primary screen (AID 1126).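 Note: printed compound slides probed with Chrdl2 protein at 4 µg/mL for 1 h at 4 C; score merges 667 nm emission intensity with signal to noise over three replicate slides.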 As to conditions: fluorescence 635 nm, higher = more signal.
Assay [18] has as its target Concanavalin-A (Canavalia ensiformis) (UniProt P02866). Put plainly: compounds binding concanavalin A lectin – biochemical, small-molecule microarray, Alexa647 label, 635 nm, artefact control for SMM control protein annotation, primary screen (AID 1127).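 Note: z combines 667 nm emission intensity with signal-to-noise across three replicate slides.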 As to conditions: ConA-A647 binding fluorescence, higher = more signal.

Sequence of Torsin-1A-interacting protein 1 (Homo sapiens) (Q5JTV8 whole entry, looked up): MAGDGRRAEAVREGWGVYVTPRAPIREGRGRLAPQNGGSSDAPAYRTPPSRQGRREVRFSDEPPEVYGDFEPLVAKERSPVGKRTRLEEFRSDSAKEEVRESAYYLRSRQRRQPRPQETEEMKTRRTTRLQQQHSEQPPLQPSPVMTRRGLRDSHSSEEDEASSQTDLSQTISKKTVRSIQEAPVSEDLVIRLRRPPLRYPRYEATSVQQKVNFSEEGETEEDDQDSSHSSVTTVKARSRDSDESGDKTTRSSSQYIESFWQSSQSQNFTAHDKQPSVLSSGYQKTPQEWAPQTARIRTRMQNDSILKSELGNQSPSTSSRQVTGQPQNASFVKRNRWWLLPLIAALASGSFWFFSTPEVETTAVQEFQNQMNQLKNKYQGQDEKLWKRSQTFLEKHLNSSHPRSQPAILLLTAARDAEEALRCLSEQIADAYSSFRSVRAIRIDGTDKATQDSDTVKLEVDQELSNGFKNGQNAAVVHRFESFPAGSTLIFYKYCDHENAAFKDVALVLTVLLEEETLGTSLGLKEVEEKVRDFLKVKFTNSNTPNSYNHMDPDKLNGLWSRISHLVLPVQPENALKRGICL
Sequence of Alpha-bungarotoxin (Bungarus multicinctus) (P60615 whole entry, looked up): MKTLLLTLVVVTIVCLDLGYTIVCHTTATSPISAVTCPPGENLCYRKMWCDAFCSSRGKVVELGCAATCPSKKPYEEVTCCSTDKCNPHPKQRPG
Sequence of Left-right determination factor 2 (Homo sapiens) (O00292 whole entry, looked up): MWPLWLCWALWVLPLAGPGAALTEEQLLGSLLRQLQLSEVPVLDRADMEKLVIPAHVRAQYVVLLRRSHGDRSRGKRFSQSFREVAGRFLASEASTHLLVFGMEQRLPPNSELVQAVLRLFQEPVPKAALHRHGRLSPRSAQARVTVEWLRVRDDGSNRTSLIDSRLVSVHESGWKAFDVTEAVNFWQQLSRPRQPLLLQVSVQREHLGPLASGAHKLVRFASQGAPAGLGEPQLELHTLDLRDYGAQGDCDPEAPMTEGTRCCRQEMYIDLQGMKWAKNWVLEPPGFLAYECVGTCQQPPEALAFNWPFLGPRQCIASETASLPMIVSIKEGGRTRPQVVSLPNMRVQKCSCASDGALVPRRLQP
Sequence of Albumin (Bos taurus) (P02769 whole entry, looked up): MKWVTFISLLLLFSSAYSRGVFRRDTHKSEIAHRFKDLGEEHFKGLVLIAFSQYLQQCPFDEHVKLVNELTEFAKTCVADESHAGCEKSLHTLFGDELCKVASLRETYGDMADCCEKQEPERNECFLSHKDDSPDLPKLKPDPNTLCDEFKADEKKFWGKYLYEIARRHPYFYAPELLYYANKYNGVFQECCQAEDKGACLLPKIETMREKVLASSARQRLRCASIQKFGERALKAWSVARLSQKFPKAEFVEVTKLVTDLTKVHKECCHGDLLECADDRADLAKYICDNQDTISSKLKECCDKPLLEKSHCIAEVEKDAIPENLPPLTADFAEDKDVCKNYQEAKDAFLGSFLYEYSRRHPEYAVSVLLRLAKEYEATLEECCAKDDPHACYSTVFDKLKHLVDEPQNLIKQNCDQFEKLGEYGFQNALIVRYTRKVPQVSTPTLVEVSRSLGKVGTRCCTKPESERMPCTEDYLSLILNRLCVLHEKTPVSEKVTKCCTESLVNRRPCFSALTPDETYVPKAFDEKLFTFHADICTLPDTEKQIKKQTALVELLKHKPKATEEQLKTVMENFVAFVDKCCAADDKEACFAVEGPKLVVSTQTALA
Sequence of Concanavalin-A (Canavalia ensiformis) (P02866 whole entry, looked up): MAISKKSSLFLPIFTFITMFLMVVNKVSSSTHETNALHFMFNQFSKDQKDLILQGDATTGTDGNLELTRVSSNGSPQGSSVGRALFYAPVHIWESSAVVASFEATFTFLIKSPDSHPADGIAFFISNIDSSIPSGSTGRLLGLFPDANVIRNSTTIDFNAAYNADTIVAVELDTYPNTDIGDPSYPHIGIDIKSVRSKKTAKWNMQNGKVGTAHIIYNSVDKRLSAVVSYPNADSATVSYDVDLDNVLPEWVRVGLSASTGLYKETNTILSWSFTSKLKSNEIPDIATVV

As to `[N-]=[N+]=NCc1ccccc1C[C@@]1(C(=O)O)N=C(c2ccc(OCCCO)cc2)O[C@@H]1c1ccccc1N=[N+]=[N-]`, the composite z-score was 1.42 in assay [1]; 0.101 in assay [3]; -0.281 in assay [4]; -0.222 in assay [5]; -0.0236 in assay [6]; -0.138 in assay [7]. The composite z-score in assay [8] was -0.316; in [9], 0.938; in assay [10], 0.552; with Albumin (Bos taurus), 0.855; in assay [12], 0.328; in [13], -0.0424. Also, the composite z-score is 0.726 in assay [14]; 2.05 in assay [15]; 0.497 in assay [16]; 1.3 in the assay on Sam68 (KHDRBS1); -0.256 in assay [17]; 0.421 in [18]. The z-score in [2] was -1.25. In addition, the composite Z-score in assay [11] was 0.198 (inactive).
For the molecule `CC(C)[Si]1(C(C)C)O[C@@H](c2ccccc2)c2cc(C3CC3)nc(-c3ccc(Oc4ccccc4)cc3)c21`, the composite z-score in [1] was -0.266; in assay [3] it was -0.436; in assay [4], -0.395; in [5], 0.89; in assay [6], -0.0758; in assay [7] it was -0.214. Moreover, the composite z-score was -0.158 in assay [8]; 0.0613 in assay [9]; -0.789 in assay [10]; -1.01 with Albumin (Bos taurus); -0.157 in assay [12]; -0.125 in assay [13]. The composite z-score in assay [14] was -0.289; in assay [15], -0.346; in assay [16], -0.0034; in the assay with Sam68 (KHDRBS1), -0.906; in [17], -0.408; in [18], -1.27. This molecule showed a z-score in [2] of -0.176. Moreover, the composite Z-score in [11] was -0.233 (inactive).
As to `COc1cc([C@@H]2N[C@H](C(=O)O)Cc3c2[nH]c2ccccc32)cc(OC)c1OC`, the composite z-score in assay [1] is 0.297; in [3] it was 0.649; in assay [4], -0.0344; in assay [5] it was -0.494; in assay [6] it was -0.0328; in [7], -0.221. In addition, the composite z-score is 0.0374 in assay [8]; 0.0517 in assay [9]; 0.441 in [10]; 0.1 with Albumin (Bos taurus); 0.059 in assay [12]; -0.089 in [13]. Also, the composite z-score is -0.0165 in assay [14]; -0.0553 in assay [15]; 0.238 in assay [16]; 0.0713 in the assay on Sam68 (KHDRBS1); 0.475 in assay [17]; 0.245 in assay [18]. In assay [2], the z-score is -0.0056. Further, the composite Z-score in [11] is -0.651 (inactive).
On to `COCCCNC(=O)[C@@H]1c2ccccc2C(=O)N(CC23CC4CC(CC(C4)C2)C3)[C@H]1c1ccc(CO)cc1`, for which the composite z-score was 0.666 in assay [1]; -0.191 in assay [3]; 0.879 in [4]; 0.803 in assay [5]; -0.0405 in assay [6]; 0.778 in assay [7]. Further, the composite z-score in assay [8] is 0.0051; in assay [9], 0.926; in assay [10], 0.253; with Albumin (Bos taurus), -0.507; in [12], 0.28; in [13], -0.0232. The composite z-score in assay [14] was 0.449; in assay [15], 1.34; in [16] it was 0.334; in the assay with Sam68 (KHDRBS1), 1.27; in assay [17] it was -0.0949; in assay [18], -0.171. In assay [2], this molecule had a z-score of -1.57. For the same molecule, the composite Z-score in [11] is 0.309 (inactive).
For `Cc1ccc(N2C(=O)c3ccccc3[C@](C)(C(=O)NCC(C)C)[C@@H]2c2ccc(CO)cc2)nc1`, the composite z-score is -1.1 in assay [1]; -0.337 in assay [3]; -0.584 in [4]; -1.07 in [5]; -0.0405 in assay [6]; -0.0257 in assay [7]. The composite z-score in [8] was -0.172; in [9], -0.367; in [10], -0.809; with Albumin (Bos taurus) it was -1.09; in assay [12], -0.278; in [13], -0.126. The composite z-score in [14] is 0.265; in assay [15], 0.437; in assay [16] it was -0.115; with Sam68 (KHDRBS1), -0.68; in assay [17], -0.233; in [18], -1.92. The same molecule registered a z-score in assay [2] of 0.324. In addition, the composite Z-score in [11] was 0.917 (inactive).
